This is an account of results in PubChem BioAssay AID624330 (Southern Research Specialized Biocontainment Screening …, 2012).

In general, inhibition refers to the drop in the measured response relative to a control, in per cent.

The whole screen tested about 340,000 compounds, of which about 2,100 (0.62%) were called active. Not all results are given here. Results with a measured potency or affinity are listed apart. Unmarked numbers belong to inactive results.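 The calls were made as follows: active = first-screen hits whose inhibition reached a set limit at any dose in the follow-up dose series; inconclusive = inhibition above the set first-screen limit but never retested; inactive = the rest.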

The target of the assay is Rac GTPase-activating protein 1 (Homo sapiens) (UniProt Q9H0H5). The assay is described as follows: MgcRacGAP GTPase-activating activity inhibitors, confirmation, biochemical, ADP Hunter fluorescence, primary and confirmatory (AID 624330).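 Also: fluorescence reports GDP produced by GAP-driven GTP hydrolysis.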 As to conditions: MgcRacGAP-stimulated Rac1 GTP hydrolysis, at 30 µM, hits give high values, GST-tagged Rac1 F28L mutant substrate.
Chain of Rac GTPase-activating protein 1 (Homo sapiens) (Q9H0H5 whole entry, looked up): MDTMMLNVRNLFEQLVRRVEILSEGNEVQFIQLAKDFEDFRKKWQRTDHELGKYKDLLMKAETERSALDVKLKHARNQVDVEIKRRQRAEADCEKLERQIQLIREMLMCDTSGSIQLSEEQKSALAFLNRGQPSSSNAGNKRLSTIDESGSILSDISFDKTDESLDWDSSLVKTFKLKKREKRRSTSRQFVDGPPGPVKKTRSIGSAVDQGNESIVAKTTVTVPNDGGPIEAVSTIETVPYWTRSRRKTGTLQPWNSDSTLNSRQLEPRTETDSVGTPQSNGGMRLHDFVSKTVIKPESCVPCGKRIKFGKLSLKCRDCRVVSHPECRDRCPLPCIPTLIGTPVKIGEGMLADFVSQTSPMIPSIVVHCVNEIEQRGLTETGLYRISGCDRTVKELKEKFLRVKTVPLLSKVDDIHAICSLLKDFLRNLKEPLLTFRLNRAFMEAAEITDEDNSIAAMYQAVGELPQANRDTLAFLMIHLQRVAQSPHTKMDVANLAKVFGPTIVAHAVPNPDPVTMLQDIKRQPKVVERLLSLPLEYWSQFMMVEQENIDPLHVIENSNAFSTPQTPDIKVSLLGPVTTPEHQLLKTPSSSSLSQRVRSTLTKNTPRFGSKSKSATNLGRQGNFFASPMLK
With `C/C(=N\NC(=O)C1(C)CC1(Br)Br)c1cccc(NC(=O)c2ccc(C)o2)c1` (stereo not drawn), the inhibition is 5.18%.
For the compound `O=C(C1=NN[C@@H]2C(=O)N(Cc3ccccc3)C(=O)[C@H]12)c1ccc([N+](=O)[O-])cc1`, the inhibition was 14.7%.
The figure for `COc1ccc(/C=C2\SC(N3CCc4ccccc4C3)=NC2=O)cc1OC` is 10.4%; for `O=C(CCC(=O)c1cccs1)NCC(c1ccc(F)cc1)N1CCOCC1` (stereo not drawn) it is 4.84%; for `Cc1cccc(N2CCN(C(=O)c3ccc4c(c3)c(C)c(C)n4C)CC2C)c1` (stereo not drawn) it is -37%.
`Cc1cc(C)n(CC(=O)N2c3ccccc3Sc3ccccc32)n1`: the inhibition was 4.56%.
Consider `Cc1nn(CC(O)CN2c3ccccc3Sc3ccccc32)c(C)c1Br` (stereo not drawn), for which the inhibition is 7.34%.
The figure for `COc1ccc(NCc2ccc([N+](=O)[O-])s2)cc1` is 23.5%; for `COc1ccccc1NCc1ccc([N+](=O)[O-])s1` it is 15.3%.
As for `COC(=O)c1ccc(Sc2ccc(C)cc2)c(N)c1`, the inhibition was 9.92%.
The figure for `Cc1ccc(Sc2ccc(N)cc2C#N)cc1` is 4.36%.
For `NC(=S)c1ccc(OCCCc2ccccc2)cc1`, the inhibition was 8.89%.
For the compound `Nc1ccc(C(=O)OCCc2ccccc2)cc1`, the inhibition was 6.65%.
In the case of `CC(=O)NC(Cc1ccc(C(C)C)cc1)C(=O)NC1CCN(c2nc(C)cc(C)n2)CC1` (stereo not drawn) it was 7.86%.
The figure for `CC(c1ccc2ccccc2c1)c1ccccc1C(=O)O` (stereo not drawn) is 5.25%; for `N#C/C(=C/c1ccc(N2CCOCC2)o1)c1ccc(Br)cc1` it is 27%.
With `N#C/C(=C/c1ccc(N2CCCCCC2)o1)c1ccc(Cl)cc1`, the inhibition was 38.4%.
In the case of `N#C/C(=C/c1ccc(N2CCOCC2)o1)c1ccc(Cl)cc1`, the inhibition was 41.4%.
For the compound `N#C/C(=C\c1ccc(N2CCOCC2)cc1)c1ccccc1`, the inhibition was -4.89%.
The figure for `CCN(CC)c1ccc(C=C2C(=O)OC3(CCCC3)OC2=O)cc1` is 14.2%; for `CN(C)c1ccc(C=C2SC(=S)N(Cc3ccco3)C2=O)cc1` it is 9.1%; for `O=C1c2cccc3cccc(c23)C(=O)N1Cc1ccco1` it is 6.44%.
Take `CCN(CC)c1ccc(C=C2C(=O)OC3(CCCCC3)OC2=O)cc1`: the inhibition is 4.11%.
The figure for `O=C1c2ccccc2C(=O)N1Cc1ccco1` is 8.18%; for `COC(=O)C1=C(C)N(Cc2ccco2)C(=O)/C1=C\c1ccc(N(C)C)cc1` it is 1.57%.
The figure for `COCCNC(=S)N/N=C/c1c2ccccc2cc2ccccc12` is 6.58%.
Turning to `COc1ccccc1CC(=O)Nc1ccc2c(C)cc(=O)oc2c1`, the inhibition was 4.86%.
As for `COC(=O)C(CC(C)C)NC(=O)c1cccs1` (stereo not drawn), the inhibition is 0.95%.
The figure for `COc1ccc(N=C2S/C(=C\c3cccs3)C(=O)N2CC(C)C)cc1` is 12.5%; for `CC(C(=O)NCC(=O)Nc1ccc(F)c(F)c1F)N1CCN(Cc2ccc(C#N)cc2)CC1` (stereo not drawn) it is -0.12%.
In the case of `O=C(CN1CCN(Cc2cccc(C(F)(F)F)c2)CC1)NCC(=O)Nc1ccc(F)c(F)c1F` it was 3.75%.
As for `CC(C(=O)Nc1ccc(F)c(F)c1F)N1CCCCCC1` (stereo not drawn), the inhibition was 9.76%.
In the case of `O=C(CN1CCCCC1)NCC(=O)Nc1ccc(F)c(F)c1F` it was -2.94%.
`COc1ccc(N(CC(C)C)S(=O)(=O)c2nnc(NC(=O)CC(C)C)s2)cc1`: the inhibition is 2.69%.
As to `CC(=O)Nc1cc(-c2ccccc2)nn1Cc1ccc(Cl)cc1`, the inhibition is -1.04%.
With `[O-]/[N+](=N\Nc1ccc(Cl)cc1)c1ccccc1`, the inhibition was 9.79%.
For the compound `CN(C)c1ccc(C=Cc2ccnc3c(O)cccc23)cc1`, the inhibition is 8.47%.
Regarding `CC[n+]1ccccc1/C=C/c1ccc(N(C)C)cc1`, the inhibition was 10.2%.
In the case of `CN(C)c1ccc(/C=C/c2cc[n+](C)cc2)cc1` it was 22.9%; in that of `CC[n+]1cc(C)ccc1/C=C/c1ccc(N(C)C)cc1`, 7.19%.
The figure for `CN1/C(=C/c2cc[n+](C)c3ccccc23)C=Cc2ccccc21` is 31.4%; for `CN1C=C/C(=C\c2cc[n+](C)c3ccccc23)c2ccccc21` it is -0.62%; for `Fc1ccc(C2CC(c3ccco3)n3ncnc3N2)cc1` (stereo not drawn) it is -3.61%.
Take `Cc1cc(C(=O)Nc2sccc2C(N)=O)c(C)o1`: the inhibition was 2.82%.
In the case of `CCc1ccc2oc(C(=O)Nc3cccnc3)c(C)c2c1` it was 3.43%; in that of `COc1ccc(NC(=O)NC(C)c2ccccc2)cc1` (stereo not drawn), 7.88%.
The figure for `CN1CCN(c2nc3ccccn3c(=O)c2/C=C(\C#N)S(=O)(=O)c2ccccc2)CC1` is 10.8%.
On to `O=C(CCN1C(=O)C2C3CC(C(Br)C3Br)C2C1=O)OCC(=O)c1ccccc1` (stereo not drawn), for which the inhibition was 7.46%.
The figure for `O=C(CNS(=O)(=O)c1ccc(Cl)cc1)NC1CCCCC1` is -0.07%; for `Cc1cc(C(=O)NCc2ccc(F)cc2)n(-c2ccccc2)n1` it is 12.3%.
The figure for `COc1ccc(CN2CCN(CCCc3ccccc3)C(CCO)C2)c(OC)c1` (stereo not drawn) is 3.22%; for `COc1cccc(N2CCN(Cc3ncc(-c4ccccc4)o3)CC2)c1` it is 7.37%.
The figure for `Cn1c(/N=C/c2c[nH]c3ccccc23)nc2ccccc21` is 8.49%; for `Cc1ccc(/C=N/Nc2nc3ccccc3[nH]2)s1` it is -6%.
`Cc1cc(=O)[nH]c(N/N=C/c2c[nH]c3ccccc23)n1`: the inhibition was 22.9%.
In the case of `CC(C)n1c(/N=C/c2c[nH]c3ccccc23)nc2ccccc21` it was 1.11%; in that of `Fc1c(F)c(F)c(N/N=C/c2c[nH]c3ccccc23)c(F)c1F`, 3.69%.
In the case of `Cc1ccccc1/C=N/Nc1nc2ccccc2[nH]1` it was 18.4%; in that of `Cc1cc(N/N=C/c2c[nH]c3ccccc23)c2ccccc2n1`, -1.16%; in that of `COc1ccc(/C=N/Nc2nc3ccccc3[nH]2)c(OC)c1OC`, 12.8%.
With `Cc1ccc(-c2nc(C3CCN(S(C)(=O)=O)CC3)no2)cc1`, the inhibition is 10.6%.
`O=C1NC(Cc2ccccc2)c2nc3ccc(Cl)cc3c(=O)n2-c2ncccc21` (stereo not drawn): the inhibition is 7.29%.
In the case of `CC(NS(C)(=O)=O)C(c1cccs1)N1CCN(C)CC1` (stereo not drawn) it was 10.3%; in that of `CCOC(=O)N1CCN(CC(O)COc2ccc(C(C)C)c(C)c2)CC1` (stereo not drawn), 5.78%; in that of `COCC1CCCCN1C(=O)c1ccc(OC2CCN(CCc3ccccc3)CC2)cc1` (stereo not drawn), 10.2%.
The figure for `COC(=O)c1cc(S(=O)(=O)N2CCC(c3cc(OC)ccc3OC)C2)c[nH]1` (stereo not drawn) is 8.61%.
The figure for `Cc1ccc(-c2sc(C)nc2CC(=O)O)cc1` is 13.9%; for `O=C(Nc1cccc(-n2cnnn2)c1)c1cc(Cl)nc(Cl)c1` it is 9.64%.
As to `COc1ccccc1/C=C/C(=O)OCc1nc2ccccc2c(=O)[nH]1`, the inhibition is 7.19%.
In the case of `CC(C)(Oc1ccc(Cl)cc1)C(=O)NC1CC1` it was 7.55%.
The figure for `CCC(C)c1ccc(OCC(=O)Nc2ccc3c(c2)C(=O)NC3=O)cc1` (stereo not drawn) is 5.62%.
In the case of `c1ccc(-c2ccccc2OCCCCN2CCCCC2)cc1` it was 29.3%.
Turning to `C=CCNC(=S)N/N=C(\C)c1ccc(-n2ccnc2)cc1`, the inhibition was -11.5%.
The figure for `COc1ccc(NC(=O)CN(C)C2CCCCC2)cc1Cl` is 12.2%.
In the case of `O=C(CN1CCOCC1)Nc1ccc2c(c1)OC(F)(F)O2` it was 1.95%; in that of `CN(CC(=O)Nc1ccc(Cl)c(Cl)c1)C1CCCCC1`, 23.1%; in that of `CN(CC(=O)Nc1ccc(Cl)cc1)C1CCCCC1`, 9.37%.
The figure for `CN(CC(=O)Nc1ccc(S(N)(=O)=O)cc1)C1CCCCC1` is 1.98%; for `CC1CCCCN1CC(=O)Nc1ccc2c(c1)OC(F)(F)O2` (stereo not drawn) it is -6.38%; for `c1ccc(Cc2nc3ccccc3o2)cc1` it is 8.84%.
For the compound `CCN(c1ccccc1)S(=O)(=O)c1ccc(C(=O)Nc2cccc(NC(C)=O)c2)cc1`, the inhibition was 5.09%.
Turning to `COc1ccc(/C=C2\SC(=S)N(CCC(=O)Nc3ccc(C(=O)O)cc3)C2=O)cc1OC`, the inhibition was 0.85%.
In the case of `O=C(COC(=O)c1ccc(O)cc1)Nc1ccccc1` it was 10.2%.
For `CC(=Nc1ccccc1)Nc1ccccc1`, the inhibition is 5.11%.
Consider `COCC(=O)Nc1ccc(F)cc1`, for which the inhibition was -1.69%.
Regarding `CC(=O)Nc1ccc(N=NN2CCOCC2)cc1`, the inhibition was 4.54%.
The figure for `NC(=Nc1ccccc1)Nc1ccccc1` is 7.17%; for `O=C(Cc1ccccc1)Nc1ccc(C(=O)Nc2ccc(O)cc2)cc1` it is 24.4%; for `CC(=O)Nc1ccc(N=Nc2ccccc2)cc1` it is 0.87%.
The figure for `O=C(CC(=O)Nc1ccc(F)cc1)Nc1ccc(F)cc1` is 5.61%.
The figure for `CCC(Oc1ccccc1)C(=O)Nc1ccccc1N1CCCC1` (stereo not drawn) is 7.77%; for `CNC(=O)c1oc(-c2ccccc2)nc1C` it is 10.8%.
For the compound `O=C(COC(=O)C1CC(=O)N(c2ccc3c(c2)OCCO3)C1)Nc1ccc2c(c1)CCC2` (stereo not drawn), the inhibition is 8.9%.
Turning to `O=C1CC(NS(=O)(=O)c2cccnc2)CN1c1cccc(F)c1` (stereo not drawn), the inhibition was 6.2%.
The figure for `COC(=O)C(C(=O)N1CCN(C)CC1)C1CCCCCC1` (stereo not drawn) is -1.36%.
Consider `Cc1ccc(NC(=O)c2cc(S(=O)(=O)N3CCOCC3)ccc2Cl)cc1S(=O)(=O)N1CCOCC1`, for which the inhibition is 9.95%.
With `Cc1ccc(Nc2nc3ccccc3n3cnnc23)c(Cl)c1`, the inhibition was 5.8%.
In the case of `CCN(CC)C(=O)Cn1cc(C(=O)C(=O)NCCc2c[nH]c3ccccc23)c2ccccc21` it was 7.03%; in that of `CCN(CC)CCN(C(=O)c1cc2ccccc2cc1OC)c1nc2ccc(F)cc2s1`, 6.61%.
The figure for `FC(F)(F)c1ccc(CN2CCCCCC2)cc1` is 16.1%.
In the case of `COc1ccc(CN2CCCCCC2)cc1` it was 18.2%; in that of `COc1cc(OC)c(OC)cc1CN1CCN(Cc2ccc(C(F)(F)F)cc2)CC1`, 24.6%.
Take `COc1cc(CN2CCN(C(O)(c3ccccc3)c3ccccc3)CC2)cc(OC)c1OC`: the inhibition is 27.9%.
